# In the OligoGym collection:
# Legend:
# Assay in all cases: pooled miR-30 sensor sort-seq; sequence = guide strand
# Conditions in all cases: shRNA
# [1] = target: CLDN16
# [2] = target: CLCN5
# [3] = target: CIRBP
# [4] = target: CMPK1
# [5] = target: CMPK2
# [6] = target: CMYA5
# [7] = target: CMIP
# [8] = target: CNOT1
# [9] = target: COL4A3BP
# [10] = target: COPS7A
# [11] = target: COX19
# [12] = target: COX6B2
# [13] = target: COX4I2
# [14] = target: COX10
# Note: reference of the scale not given here.
sequence,measurement,setting,value
TACACATCAACAGCATACCACA,sensor-assay potency score (higher = more potent),[1],-1.23
AAAAGCATCACTCACACTGTGA,sensor-assay potency score (higher = more potent),[2],-0.413
TATAGTAGTCTCTGGAGCCTCC,sensor-assay potency score (higher = more potent),[3],-0.259
TAGCCACCACTCTGACTCCGGC,sensor-assay potency score (higher = more potent),[3],-0.921
TCAGAGATCTGTCCGTACTTTG,sensor-assay potency score (higher = more potent),[3],-1.1
TTTTATTGGTAATCTCTCGGTG,sensor-assay potency score (higher = more potent),[2],-0.249
TATAGCACCAACAGCCATGCTA,sensor-assay potency score (higher = more potent),[2],-0.0804
TTTACTTTTTCTCACGCCCTGC,sensor-assay potency score (higher = more potent),[1],-0.567
TTAAAAAGATATAAGCAGCAGG,sensor-assay potency score (higher = more potent),[1],-0.367
TTCTCTCAGGTCCAACATCTTT,sensor-assay potency score (higher = more potent),[1],-1.61
TAGAACGTTCCACATACACATC,sensor-assay potency score (higher = more potent),[1],-1.34
TTAGAAGCATCTATTTTCTTGA,sensor-assay potency score (higher = more potent),[4],0.0499
TATCTCAACTGGTACAATCTTT,sensor-assay potency score (higher = more potent),[4],-0.621
TTTCAAACAACATCTAATCTAG,sensor-assay potency score (higher = more potent),[5],-0.108
TGAATCAATGACATCTTCCTTG,sensor-assay potency score (higher = more potent),[6],0.597
TACATCTGCCTTCCCATCCATG,sensor-assay potency score (higher = more potent),[4],-0.919
TCTTTCAAGACAACTTCCCAGC,sensor-assay potency score (higher = more potent),[7],-0.735
TTCTTCCCTGGTCTTCTCCATG,sensor-assay potency score (higher = more potent),[5],-1.63
TAATACTAGATTTCCTTCCTGA,sensor-assay potency score (higher = more potent),[6],0.791
TTCTCTGAGAGCAGTTTCGAGA,sensor-assay potency score (higher = more potent),[7],-0.721
TACAACTTTGTACAAGTTGTAG,sensor-assay potency score (higher = more potent),[4],-1.32
TTACTTCTTGATCATCTTGTGG,sensor-assay potency score (higher = more potent),[6],-0.871
TCAAGTTCTGCTTCTTCCCTGG,sensor-assay potency score (higher = more potent),[5],0.42
TTAAGTTTTCTCATCTTTCTAC,sensor-assay potency score (higher = more potent),[4],0.568
TTCGAGGTGAGGATCTTGCTGA,sensor-assay potency score (higher = more potent),[7],0.014
TCGATGACCACCATGGACCGGG,sensor-assay potency score (higher = more potent),[7],-0.357
TTTACCAAACACATTGTGCAAG,sensor-assay potency score (higher = more potent),[4],-0.707
TGACTTTAAGAGGACAGCCTTA,sensor-assay potency score (higher = more potent),[5],-1.08
TATTCTTCTGAGCATTGGCAGC,sensor-assay potency score (higher = more potent),[4],-1.31
TTTGACGAAACACACTGTTGGC,sensor-assay potency score (higher = more potent),[5],-0.342
TTGACGAAACACACTGTTGGCC,sensor-assay potency score (higher = more potent),[5],-0.221
TATGACTTCTCTTTCTCCGTGG,sensor-assay potency score (higher = more potent),[6],0.895
TTGTTTACCAAACACATTGTGC,sensor-assay potency score (higher = more potent),[4],-0.615
TTCATCATCAAAGATCTTCCTC,sensor-assay potency score (higher = more potent),[5],0.515
TTAATAAACACTAAAATGCTCC,sensor-assay potency score (higher = more potent),[4],-0.407
TTCAAGACAACTTCCCAGCGGC,sensor-assay potency score (higher = more potent),[7],-0.119
TTCGATAGCTCTGACTCTCTGA,sensor-assay potency score (higher = more potent),[6],0.415
TGGTAGGACATTTCTACCTTTT,sensor-assay potency score (higher = more potent),[5],-1.68
TCCTTCGATGGCAACAACCTGG,sensor-assay potency score (higher = more potent),[5],-1.1
TACCTGTCTACAATCACAGGAG,sensor-assay potency score (higher = more potent),[5],0.285
TAACACTAGATTTCCTTCCTGA,sensor-assay potency score (higher = more potent),[6],0.81
TTGTATTCCAGCATCAAGCACA,sensor-assay potency score (higher = more potent),[7],-0.524
TTGGAGGGCAGTGTTAGCCTGG,sensor-assay potency score (higher = more potent),[7],-0.584
TACTTCTTGATCATCTTGTGGC,sensor-assay potency score (higher = more potent),[6],0.514
TCAACTGGTACAATCTTTCCTT,sensor-assay potency score (higher = more potent),[4],0.503
TTGCTGAGAAAGGTCCGCGGGT,sensor-assay potency score (higher = more potent),[7],-0.793
TTTTGGGCACTGGTCGACCAGG,sensor-assay potency score (higher = more potent),[5],-1.61
ATAAACACTAAAATGCTCCTAA,sensor-assay potency score (higher = more potent),[4],0.491
TTCACTTTCTTCCTGATCGATT,sensor-assay potency score (higher = more potent),[6],-0.264
TTGGGTGTCGTTGTTGTCGATG,sensor-assay potency score (higher = more potent),[7],-0.39
TAATACCGTCTGCAGGACCTTT,sensor-assay potency score (higher = more potent),[5],-1.41
TAGGTGAAGATCATACTGCTGC,sensor-assay potency score (higher = more potent),[8],0.544
TTGAAATCCAGGATGGTCCAGT,sensor-assay potency score (higher = more potent),[8],0.513
TTGTAGGAAAGTCATCTTCATC,sensor-assay potency score (higher = more potent),[9],-1.71
TCTAACATTGGGCATGTCCAGC,sensor-assay potency score (higher = more potent),[10],-1.04
TAAAGCTTTTACATTCACCTAA,sensor-assay potency score (higher = more potent),[11],0.0153
ATGAATTTCTCTTTAAAGCTTT,sensor-assay potency score (higher = more potent),[11],-0.368
TAGTACTCGCAGGGCTGCGTGC,sensor-assay potency score (higher = more potent),[12],-1.22
TTCATGTCCAGCATGCGCTGCA,sensor-assay potency score (higher = more potent),[13],0.312
TAGTCAAGTCTCCAAATCCCAG,sensor-assay potency score (higher = more potent),[11],-1.71
TTCTTCTCATAGTCCCAGCGGG,sensor-assay potency score (higher = more potent),[13],-0.678
TACGGATCTGGTTCTGGCTGGG,sensor-assay potency score (higher = more potent),[12],-0.241
TTCATCTCCGCAAAGGTCTCAT,sensor-assay potency score (higher = more potent),[13],-0.117
TAGGGGGACATCTTCCCCCCAC,sensor-assay potency score (higher = more potent),[13],-1.04
TAACCGTATTTGGTAACCGAGA,sensor-assay potency score (higher = more potent),[14],-1.58
TTCCTCAGCACCAAGCTCCAGG,sensor-assay potency score (higher = more potent),[13],-0.515
TCAGCGTTGAGTTCTGTGCAGA,sensor-assay potency score (higher = more potent),[13],-0.281
TTCCAGCTCTCCACCCAGCTGA,sensor-assay potency score (higher = more potent),[12],-0.84
TTCTTGATCTGCTCGTTCCAGC,sensor-assay potency score (higher = more potent),[12],-0.0146
ATTATTGTTATGAAGACACTTC,sensor-assay potency score (higher = more potent),[11],0.267
TTCTGCACAAAGCATTTTCAAA,sensor-assay potency score (higher = more potent),[11],-1.5
TAGTCCAGGAAGTTCTGGTAGC,sensor-assay potency score (higher = more potent),[12],-0.67
ATTGTTATGAAGACACTTCATG,sensor-assay potency score (higher = more potent),[11],-0.941
AAAGGTCTCATTGAACTGGAGC,sensor-assay potency score (higher = more potent),[13],-0.86
TGGTAGTCCAGGAAGTTCTGGT,sensor-assay potency score (higher = more potent),[12],-0.611
TGATTGGATGTTATCTACCTAC,sensor-assay potency score (higher = more potent),[14],-0.498
TACACGCGGAAATAGTACTCGC,sensor-assay potency score (higher = more potent),[12],-0.697
TATTGTTATGAAGACACTTCAT,sensor-assay potency score (higher = more potent),[11],0.108
TTGAGTTCTGTGCAGAAGGGCT,sensor-assay potency score (higher = more potent),[13],-0.914
TGATCTGCTCGTTCCAGCTCTC,sensor-assay potency score (higher = more potent),[12],-0.561
ATCAATTTTCTCTCCATCCTGC,sensor-assay potency score (higher = more potent),[11],0.0848
TGAAGAAGAAGACACAACCCAT,sensor-assay potency score (higher = more potent),[13],-0.804
TCCCGTTCTTGATCTGCTCGTT,sensor-assay potency score (higher = more potent),[12],-0.329
TCGTTCCAGCTCTCCACCCAGC,sensor-assay potency score (higher = more potent),[12],-1.49
